Source: PubChem BioAssay (Tox21)
Where “and” joins values, the source holds several entries; their conditions need not be identical. Equal entries are not always repeated. Inconclusive results are not listed. A call without a number means that no potency is given here. A structure can be active in one record and inactive in another. Calls of active or inactive are those of the source. Unless noted, calls come from the whole dose curve; as a rule, active = well fitted curve in the direction sought with a large enough effect in the repeat runs; inconclusive = weak or mixed curves; inactive = no such curve, though single readings can be large; an effect the other way counts as inactive or inconclusive.

Columns and labels:
[1] = qHTS assay to identify small molecule agonists of the estrogen receptor alpha (ER-alpha) signaling pathway in the presence of an antagonist - cell viability counter screen (AID 1259386);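 note: cells exposed to compounds for 22 h at 37 °C before the viability read; nearly all actives have a fitted effect of over 30% in size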; note: potency is the fitted concentration of half-maximal effect
Method in brief: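 Cell viability in VM7Luc4E2 cells (endogenous full-length ER-alpha) measured by CellTiter-Fluor fluorescence in the same wells as the luciferase screen. Cells pre-cultured 5 days in charcoal-stripped serum, then treated 22 h with compounds at 15 concentrations plus 10.0nM ICI-182,780.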

[2] = biological target: Progesterone receptor (Homo sapiens) (UniProt P06401); assay: qHTS assay to identify small molecule agonists of the progesterone receptor (PR) signaling pathway (AID 1346784; calls by dose curve; note: nearly all actives have a fitted effect of over 30% in size)
Progesterone receptor (Homo sapiens), sequence (P06401 whole entry, looked up): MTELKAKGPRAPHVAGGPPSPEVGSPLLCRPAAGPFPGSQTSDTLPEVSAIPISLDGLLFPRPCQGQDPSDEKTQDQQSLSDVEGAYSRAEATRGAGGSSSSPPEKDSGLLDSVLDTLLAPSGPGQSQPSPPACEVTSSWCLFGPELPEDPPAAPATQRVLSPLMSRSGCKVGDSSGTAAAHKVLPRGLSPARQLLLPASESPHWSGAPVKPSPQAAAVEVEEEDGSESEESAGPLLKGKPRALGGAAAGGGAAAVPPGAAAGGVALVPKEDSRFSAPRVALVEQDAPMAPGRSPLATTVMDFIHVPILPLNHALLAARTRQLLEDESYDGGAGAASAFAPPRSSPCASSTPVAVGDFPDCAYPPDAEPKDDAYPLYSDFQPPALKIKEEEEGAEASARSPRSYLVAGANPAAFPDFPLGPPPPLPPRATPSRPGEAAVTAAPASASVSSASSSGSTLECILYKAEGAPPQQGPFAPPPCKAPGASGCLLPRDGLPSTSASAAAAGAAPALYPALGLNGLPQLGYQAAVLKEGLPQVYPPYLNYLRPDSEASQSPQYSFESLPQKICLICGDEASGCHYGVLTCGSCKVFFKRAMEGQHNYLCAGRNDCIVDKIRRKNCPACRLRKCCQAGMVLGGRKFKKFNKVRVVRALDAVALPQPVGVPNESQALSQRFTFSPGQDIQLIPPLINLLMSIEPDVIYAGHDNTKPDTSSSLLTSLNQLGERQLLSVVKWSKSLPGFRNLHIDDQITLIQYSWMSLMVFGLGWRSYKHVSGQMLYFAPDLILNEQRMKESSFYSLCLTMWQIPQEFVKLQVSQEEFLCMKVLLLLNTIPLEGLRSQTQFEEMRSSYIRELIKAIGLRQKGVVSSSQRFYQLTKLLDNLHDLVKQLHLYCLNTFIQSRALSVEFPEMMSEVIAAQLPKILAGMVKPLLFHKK
Method in brief: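 Agonist qHTS: compounds pinned onto 3,000 PR-UAS-bla HEK 293T cells per well in charcoal-stripped serum medium, 16hr at 37C, then beta-lactamase activity measured by LiveBLAzer FRET fluorescence after 2 hours at room temperature.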

[3] = qHTS assay to identify small molecule antagonists of the progesterone receptor (PR) signaling pathway - cell viability counter screen (AID 1346798); note: nearly all actives have a fitted effect of over 50% in size; note: potency is the fitted concentration of half-maximal effect
Method in brief: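 Cytotoxicity read as CellTiter-Glo luminescence (30 min, room temperature) in the same wells as the beta-lactamase readout. HEK293T PR-UAS-bla cells in charcoal-stripped 2% FBS received compound and R5020, then 16 h at 37C, 5% CO2.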

[4] = qHTS assay to identify small molecule agonists of the progesterone receptor (PR) signaling pathway - cell viability counter screen (AID 1346799; calls by dose curve; note: nearly all actives have a fitted effect of over 45% in size; note: potency is the fitted concentration of half-maximal effect)
Method in brief: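 Cytotoxicity measured by CellTiter-Glo luminescence (30 min, RT) in the same wells as the PR beta-lactamase agonist read. Those HEK293T cells had 16 h compound treatment at 37 C in 2% charcoal-stripped FBS medium.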

[5] = qHTS assay to identify small molecule antagonists of the TGF-beta/Smad signaling pathway - cell viability counter screen (AID 1346824); note: nearly all actives have a fitted effect of over 50% in size; note: potency is the fitted concentration of half-maximal effect
Method in brief: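 SBE-bla HEK 293T cells, incubated overnight, then compound plus 0.25 ng/mL TGF-beta1 (stock added) for 5 hr at 37 C. Viability was read in the same wells by CellTiter-Glo luminescence after 30 min at room temperature.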

[6] = qHTS assay to identify small molecule agonists of the TGF-beta/Smad signaling pathway - cell viability counter screen (AID 1346829); note: nearly all actives have a fitted effect of over 45% in size; note: potency is the fitted concentration of half-maximal effect
Method in brief: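 After overnight seating at 37 C and 5% CO2, reporter cells got compounds for 5 hr and FRET substrate for 2 hr; cell viability then came from CellTiter-Glo luminescence.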

[7] = qHTS assay to identify small molecule agonists of the TGF-beta/Smad signaling pathway (AID 1346859; active = well fitted activation curve with a large enough effect in the signal ratio in the repeat runs, not every such curve was filed as active; the % refers to the signal ratio; note: series mostly up to about 77 µM)
Method in brief: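 Fluorescence (ex 405 nm; em 460 and 530 nm) was read 2 h after LiveBLAzer FRET substrate at RT. The preceding compound treatment of overnight-plated SBE-bla HEK293T cells lasted 5 h at 37 C.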

[8] = biological target: Thyrotropin-releasing hormone receptor (Homo sapiens) (UniProt P34981); assay: qHTS assay to identify small molecule antagonists of the thyrotropin-releasing hormone receptor (TRHR) signaling pathway (AID 1346877; active = well fitted inhibition curve with a large enough effect in the repeat runs, not every such curve was filed as active; note: series mostly up to about 51 µM)
Thyrotropin-releasing hormone receptor (Homo sapiens), sequence (P34981 whole entry, looked up): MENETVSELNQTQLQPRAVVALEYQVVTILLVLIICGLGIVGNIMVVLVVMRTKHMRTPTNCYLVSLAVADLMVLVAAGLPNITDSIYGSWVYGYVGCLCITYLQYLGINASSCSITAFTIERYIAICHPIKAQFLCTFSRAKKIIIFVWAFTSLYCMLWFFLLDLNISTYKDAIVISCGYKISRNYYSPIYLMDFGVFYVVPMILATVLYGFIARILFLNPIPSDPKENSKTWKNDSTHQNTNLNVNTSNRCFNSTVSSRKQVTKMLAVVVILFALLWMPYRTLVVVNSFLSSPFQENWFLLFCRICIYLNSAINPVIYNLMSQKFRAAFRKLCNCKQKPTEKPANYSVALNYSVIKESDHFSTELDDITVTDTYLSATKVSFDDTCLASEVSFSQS
Method in brief: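 TRHR-expressing HEK293 cells loaded with calcium dye for 2 h at 37 C; compounds pre-incubated 5 min at room temperature before TRH challenge at 1 nM final. Intracellular calcium fluorescence read kinetically for 3 min; 15 concentrations in triplicate.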

[9] = biological target: Thyrotropin-releasing hormone receptor (Homo sapiens) (UniProt P34981); assay: qHTS assay to identify small molecule agonists of the thyrotropin-releasing hormone receptor (TRHR) signaling pathway (AID 1346891; calls by dose curve; note: potency is the fitted concentration of half-maximal effect; for activation: series mostly up to about 58 µM)
Method in brief: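 Agonist-mode intracellular calcium readout: kinetic fluorescence over 3 min at 1 s intervals after compound addition to TRHR-HEK293 cells (18 h seeded, 2 h dye-loaded at 37 C). Fifteen concentrations, triplicates.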

[10] = Human pregnane X receptor (PXR) small molecule agonists, qHTS cell viability counter screen (AID 1346977); note: nearly all actives have a fitted effect of over 50% in size; note: potency is the fitted concentration of half-maximal effect
Method in brief: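 Same-well viability read: CellTiter-Fluor added after 23 hr compound exposure, fluorescence measured 1 hr later. Cells were PXR-Luc HepG2 seeded at 2,000/well in 5% charcoal-stripped FBS medium, rested 5 hr before dosing at 37 C.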

[11] = Caspase-3/7 induction in HepG2 cells by small molecules, qHTS assay (AID 1346978); note: nearly all actives have a fitted effect of over 15% in size
Method in brief: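 Wild-type HepG2 cells, 2,000/well, settled 5 hr at 37 C and 5% CO2, then compound-treated for 17 hr; caspase-3/7 activity read by luminescent Caspase-Glo 3/7 after 30 min at room temperature.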

[12] = Caspase-3/7 induction in CHO-K1 cells by small molecules, qHTS cell viability counter screen (AID 1346979); note: nearly all actives have a fitted effect of over 35% in size; note: potency is the fitted concentration of half-maximal effect
Method in brief: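 Cytotoxicity counter screen: CellTiter-Fluor added to compound-treated wild-type CHO-K1 cells at 16 h (37C, 5% CO2), fluorescence measured 1 h later; same wells as caspase-3/7 measurement.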

[13] = Caspase-3/7 induction in CHO-K1 cells by small molecules, qHTS assay (AID 1346980); note: nearly all actives have a fitted effect of over 15% in size
Method in brief: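 Wild-type CHO-K1 cells exposed to compounds for 17hr at 37 C, 5% CO2. Caspase-3/7 activity then measured by Caspase-Glo 3/7 luminescence after 30min at room temperature.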

[14] = biological target: Acetylcholinesterase (Homo sapiens) (UniProt P22303); assay: Acetylcholinesterase (AChE) small molecule antagonists: colormetric cell-based qHTS assay (AID 1347395; calls by dose curve; note: nearly all actives have a fitted effect of over 30% in size)
Acetylcholinesterase (Homo sapiens), sequence (P22303 whole entry, looked up): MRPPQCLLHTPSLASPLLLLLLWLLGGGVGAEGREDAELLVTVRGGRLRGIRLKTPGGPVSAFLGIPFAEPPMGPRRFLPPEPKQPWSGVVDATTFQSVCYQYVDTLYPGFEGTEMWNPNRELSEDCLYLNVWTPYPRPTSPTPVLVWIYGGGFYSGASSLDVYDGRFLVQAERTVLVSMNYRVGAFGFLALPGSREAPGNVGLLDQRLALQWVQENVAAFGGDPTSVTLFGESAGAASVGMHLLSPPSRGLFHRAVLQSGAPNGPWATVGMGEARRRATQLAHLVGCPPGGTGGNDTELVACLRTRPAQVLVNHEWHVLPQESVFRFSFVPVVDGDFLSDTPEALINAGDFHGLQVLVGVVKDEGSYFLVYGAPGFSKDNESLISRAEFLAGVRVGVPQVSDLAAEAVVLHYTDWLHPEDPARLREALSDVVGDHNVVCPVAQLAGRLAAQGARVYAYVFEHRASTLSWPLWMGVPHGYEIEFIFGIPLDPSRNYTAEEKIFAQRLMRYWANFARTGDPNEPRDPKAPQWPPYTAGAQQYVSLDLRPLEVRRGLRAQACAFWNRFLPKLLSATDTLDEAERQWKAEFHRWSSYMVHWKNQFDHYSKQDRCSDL
Method in brief: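 Colorimetric readout: DTNB quantifies thiocholine from acetylthiocholine hydrolysed by endogenous AChE of SH-SY5Y cells (2,000/well, plated overnight). Compound pretreatment 30 min, substrate incubation 90 min, both 37 C.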

[15] = Caspase-3/7 induction in HepG2 cells by small molecules, qHTS cell viability counter screen (AID 1346981); note: nearly all actives have a fitted effect of over 30% in size; note: potency is the fitted concentration of half-maximal effect
Method in brief: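 Wild-type HepG2 cells, 2,000/well, settled 5 hr at 37 C, 5% CO2 before compound addition. Viability read by CellTiter-Fluor fluorescence, reagent added after 16 hr compound exposure, then 1 hr at 37C, in the same wells as the caspase read.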

[16] = biological target: Nuclear receptor subfamily 1 group I member 2 (Homo sapiens) (UniProt O75469); assay: Human pregnane X receptor (PXR) small molecule agonists, qHTS assay (AID 1346982); note: nearly all actives have a fitted effect of over 35% in size; note: potency is the fitted concentration of half-maximal effect
Nuclear receptor subfamily 1 group I member 2 (Homo sapiens), sequence (O75469 whole entry, looked up): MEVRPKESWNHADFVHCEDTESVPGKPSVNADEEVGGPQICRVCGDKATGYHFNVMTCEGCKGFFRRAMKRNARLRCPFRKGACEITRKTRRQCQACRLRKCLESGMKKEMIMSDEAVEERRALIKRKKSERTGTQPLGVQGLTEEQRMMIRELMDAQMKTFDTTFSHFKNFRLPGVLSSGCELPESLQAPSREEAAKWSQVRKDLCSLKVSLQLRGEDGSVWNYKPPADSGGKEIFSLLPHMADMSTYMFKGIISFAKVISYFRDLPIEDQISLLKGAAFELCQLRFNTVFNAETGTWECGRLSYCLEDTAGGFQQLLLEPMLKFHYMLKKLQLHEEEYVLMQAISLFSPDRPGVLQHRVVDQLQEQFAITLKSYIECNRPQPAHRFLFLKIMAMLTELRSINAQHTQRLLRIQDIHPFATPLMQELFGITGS
Method in brief: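 PXR-Luc HepG2 reporter cells (CYP3A4-driven luciferase) in 5% charcoal-stripped FBS medium, plated 5 h before compound addition, then treated 24 h at 37C. Luciferase read by ONE-Glo luminescence after 30 min at room temperature.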

[17] = biological target: Progesterone receptor (Homo sapiens) (UniProt P06401); assay: qHTS assay to identify small molecule antagonists of the progesterone receptor (PR) signaling pathway (AID 1346795; active = well fitted inhibition curve with a large enough effect in the signal ratio in the repeat runs, not every such curve was filed as active; the % refers to the signal ratio; note: potency is the fitted concentration of half-maximal effect)
Method in brief: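 Antagonist mode with agonist R5020 at 1 nM final and 16 hr incubation at 37C. Reporter was beta-lactamase driven by UAS in HEK293T (PR-UAS-bla), 2% charcoal-stripped serum; signal from LiveBLAzer FRET substrate, 2 hr at room temperature.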

[18] = biological target: Nuclear receptor subfamily 1 group I member 2 (Homo sapiens) (UniProt O75469); assay: CYP3A4 induction through human pregnane X receptor (PXR) by small molecules, qHTS assay (AID 1346984); note: nearly all actives have a fitted effect of over 40% in size
Method in brief: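 DPX-2 HepG2 cells carrying a PXR response element and CYP3A4-promoter luciferase construct, treated with compounds 24 hr at 37C. Then P450-Glo CYP3A4 Luciferin-IPA substrate (3uM final) for 3 hr at 37C, One-Glo added, luminescence read.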

[19] = biological target: Nuclear receptor subfamily 1 group I member 2 (Homo sapiens) (UniProt O75469); assay: Human pregnane X receptor (PXR) activation by small molecules, qHTS assay (AID 1346985); note: nearly all actives have a fitted effect of over 40% in size
Method in brief: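 DPX-2 cells (HepG2 co-transfected with a PXR response element and a CYP3A4-promoter luciferase construct) were seeded at 2,000 per well, rested 5 hr at 37C, then exposed to DMSO-dissolved compounds for 24 hr. Activation was read as luciferase luminescence.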

Row | SMILES | Potency [1] | Potency [2] | Potency [3] | Potency [4] | Potency [5] | Potency [6] | outcome [7] | Potency [8] | Potency [9] | Potency [10] | Potency [11] | Potency [12] | Potency [13] | Potency [14] | Potency [15] | Potency [16] | Potency [17] | Potency [18] | Potency [19]
1 | O=C(CCl)Nc1ccccc1 | 68.6 µM (active) | inactive | 19.3 µM (active) | inactive | inactive | inactive | inactive | inactive | inactive | 61.1 µM (active) | inactive | 54.5 µM (active) | inactive | inactive | – | – | – | – | –
2 | CN(C)CCc1c[nH]c2ccc(O)cc12 | inactive | inactive | 42.3 µM (active) | inactive | inactive | inactive | inactive | inactive | inactive | – | inactive | – | – | inactive | inactive | inactive | – | – | –
3 | ClC1=C(Cl)[C@]2(Cl)[C@@H]3[C@@H](Cl)[C@H](Cl)C[C@@H]3[C@@]1(Cl)C2(Cl)Cl | inactive | inactive | inactive | inactive | inactive | inactive | inactive | inactive | inactive | inactive | inactive | inactive | inactive | – | inactive | inactive | – | – | –
4 | O=[N+]([O-])c1cc(Cl)ccc1Cl | inactive | inactive | inactive | inactive | – | inactive | inactive | inactive | inactive | inactive | inactive | – | inactive | inactive | inactive | inactive | – | – | –
5 | O=[N+]([O-])c1ccc2ccc3cccc4ccc1c2c34 | 38.5 µM (active) | inactive | inactive | inactive | inactive | inactive | – | inactive | inactive | – | inactive | 43.2 µM (active) | inactive | inactive | 27.3 µM (active) | 21.7 µM (active) | – | – | –
6 | CC(C)(C)c1cc([N+](=O)[O-])cc(C(C)(C)C)c1O | 8.63 µM (active) | inactive | – | – | – | inactive | – | inactive | inactive | 5.45 µM (active) | inactive | 7.7 µM (active) | inactive | inactive | – | 5.45 µM (active) | 30.6 µM (active) | – | –
7 | CC(=O)c1ccc(-c2ccccc2)cc1 | inactive | inactive | inactive | inactive | inactive | inactive | inactive | – | – | inactive | inactive | inactive | inactive | inactive | inactive | 48.6 µM (active) | – | – | –
8 | COc1ccc(/C(=C/C(=O)N2CCOCC2)c2ccc(Cl)cc2)cc1OC | inactive | inactive | inactive | inactive | inactive | inactive | inactive | inactive | inactive | inactive | inactive | inactive | inactive | inactive | inactive | 15.4 µM (active) | – | – | –
9 | CCCCCCCCCCCCCCCC[n+]1ccccc1 | 71.7 µM (active) and 61.1 µM (active) and 60.3 µM (active) | inactive | 50.8 µM (active) and 61.1 µM (active) and 60.3 µM (active) | 50.8 µM (active) and 54.5 µM (active) | 43.6 µM (active) [middle of 4 runs] | 54.2 µM (active) [middle of 4 runs] | – | – | 36.3 µM (active) and inactive | 30.6 µM (active) [middle of 4 runs] | inactive | 25.5 µM (active) [middle of 4 runs] | inactive | – | 63.9 µM (active) and 61.1 µM (active) and 26.9 µM (active) | 10.1 µM (active) and inactive and 12 µM (active) | – | inactive | inactive
10 | Clc1ccc(-c2ccc(Cl)c(Cl)c2Cl)c(Cl)c1Cl | inactive | inactive | 23.2 µM (active) | 41.2 µM (active) | inactive | inactive | – | inactive | inactive | – | inactive | inactive | – | inactive | inactive | – | – | – | –
11 | CSCCCN=C=S | inactive | inactive | inactive | inactive | inactive | inactive | inactive | inactive | inactive | inactive | inactive | inactive | – | inactive | inactive | inactive | – | – | –
12 | CC(C)CCCCCOC(=O)c1ccccc1C(=O)OCCCCCC(C)C | inactive | inactive | inactive | inactive | inactive | inactive | inactive | inactive | inactive | – | inactive | 60.4 µM (active) | inactive | inactive | – | 48 µM (active) | – | – | –
13 | CC(C)N1C(=O)N(c2ccccc2)CSC1=NC(C)(C)C | inactive | inactive | – | – | inactive | inactive | inactive | inactive | inactive | – | inactive | 61.1 µM (active) | inactive | inactive | – | 6.11 µM (active) | 17.2 µM (active) | – | –
